# Hit rate of the full screen: of about 1,300 compounds, fewer than 10 were called active. Not shown: some 9% with an inconclusive outcome. Only a sample is shown. Values without a mark were called inactive. The call rests on the fitted dose curve; in most records, active means well fitted curve in the direction sought with a large enough effect; inconclusive means small, poorly fitted or top-dose-only effect, or another doubt; inactive means no such curve, though single readings can be large or run the other way.
# Test: qHTS for antagonists of the Thyroid Stimulation Hormone Receptor: Hit Validation in Parental Cell Line; on activity change, negative = inhibition: 0% is about no effect
# Conditions: parental HEK293 cells lacking TSHR, counter-screen; series mostly up to 56.9 µM; activity change, negative = inhibition: at the top concentration
# From the text: The thyroid-stimulating hormone receptor (TSHR) is a member of the 7 trans-membrane-spanning receptor (7TMR) family of cell surface receptors. TSHR-mediated hyperthyroidism is important in thyroid pathology. The development of small molecule antagonists of TSHR may lead to therapeutic approaches for TSHR-mediated hyperthyroidism caused by constitutively activating mutations or stimulating auto-antibodies associated with Graves' disease. Graves' disease is the leading cause of hyperthyroidism and is caused by autoantibodies that stimulate TSHR (TsAbs) causing thyroid growth and unregulated overproduction of thyroid hormones and existing treatments have liabilities (agranulocytosis). In addition, TSHRs are known to be expressed in multiple extrathyroidal tissues including bone, brain, kidney, testis, fat and cells of the immune system but the role of the TSHR in these tissues is not clear. Therefore, TSHR antagonists/inverse agonists could be used as probes of extrathyroidal TSHR function. Finally, TSHR inverse agonists, which are a subclass of antagonists that inhibit agonist-independent (or basal or constitutive) TSHR signaling, could be used to inhibit TSH-independent signaling in patients with recurrent or metastatic thyroid cancer who are receiving thyroid hormone to suppress TSH.
# In collaboration between scientist from the NCGC and the NIDDK, a miniaturized HTRF high-throughput screen was developed. It's a cell based assay, where an anti cAMP antibody contains a fluorescent cryptate tag (excitation 337 nm; emission 620 nm) and the acceptor is cAMP-d2 (excitation 620 nm; emission 665 nm). When antibody and cAMP-d2 interact and are excited by a 337 nm light, a FRET occurs resulting in emission at 665 nm. The assay is competition between cAMP-d2 and cAMP (from the cell lysate). The homogeneous protocol allows for one step dispense after stimulation that is automation friendly. This is a hit validation assay in a counterscreen using parental HEK 293 cells lines.
# NIH Chemical Genomics Center [NCGC]
# NIH Molecular Libraries Probe Centers Network [MLPCN]
# Assay Provider: Marvin Gershengorn, NIDDK
# An anti cAMP antibody contains a fluorescent cryptate tag (excitation 337 nm; emission 620 nm) and the acceptor is cAMP-d2 (excitation 620 nm; emission 665 nm). When antibody and cAMP-d2 interact and are excited by a 337 nm light, a FRET occurs resulting in emission at 665 nm. The assay is competition between cAMP-d2 and cAMP (from the cell lysate). The homogeneous protocol allows for one step dispense after stimulation that is automation friendly. This assay uses parental HEK-EM 293 cells
# Potency means the concentration at half of the fitted maximal effect.
SMILES,"activity change, negative = inhibition [%]",Potency
CC(C)c1ccc(OCC(=O)Nc2cccc3c2CCCC3)cc1,4.59,
O=C(Nc1nnc(C(F)(F)F)s1)c1ccc(Br)s1,4.59,
Cc1ccc(CN2CCc3c(OCc4ccc(F)cc4)cccc3C2=O)cc1,-2.57,
CCN(CC)c1ccc2nc3ccccc3[n+](CC)c2c1,,13.5 µM (active)
O=C(Nc1ccncc1)c1cccc(S(=O)(=O)N2CCc3ccccc32)c1,-2.96,
COC(=O)c1ccc(/C(O)=C(\C#N)c2nc3ccccc3s2)cc1,-6.58,
CCOC(=O)c1sc(NC(=O)c2cc(-c3ccccc3C)nc3ccccc23)c(C#N)c1C,-2.33,
O=C(Nc1ccc(N=Nc2ccccc2)cc1)c1ccccc1Cl,-5.44,
COc1ccc(NS(=O)(=O)c2cccc(NC(=O)C3=NN(c4ccccc4)C(=O)CC3)c2)cc1,-3.01,
COc1ccc(-c2csc(NC(=O)c3ccccc3NS(=O)(=O)c3ccc(C)cc3)n2)cc1,-5.21,
N#Cc1c(C(F)(F)F)cc(-c2ccc(Cl)cc2)[nH]c1=O,-0.329,
Cc1ccccc1CS(=O)(=O)c1ncc(Cl)c(C(=O)Nc2ccc(F)cc2)n1,-4.75,
O=C(COC(=O)c1ccccc1SCC(=O)N1CCCC1)Nc1ccccc1,1.31,
COc1ccccc1C(=O)COC(=O)/C=C/c1ccccc1,3.14,
CCOC(=O)c1c(NC(=O)/C=C/C(=O)O)sc(C)c1-c1ccc(F)cc1,1.17,
COc1ccc2ccccc2c1/C=N/NC(=O)c1nnn(-c2nonc2N)c1C(C)C,-4.51,
CCc1nnc(NC(=O)c2ccc(Cl)c(S(=O)(=O)N3CCc4ccccc43)c2)s1,-0.247,
Cc1ccc(NC(=O)C(C)c2ccc(-c3ccccc3)c(F)c2)cc1 (configuration not stated),0.0015,
Cc1cc(C)n(C(=O)/C(C#N)=N/Nc2cc(Cl)cc(Cl)c2)n1,0.0538,
O=S(=O)(c1ccc(Cl)cc1)N1CCN(c2ncnc3sccc23)CC1,-4.26,
COc1ccc2nc(C)cc(N3CCN(S(=O)(=O)c4ccccc4F)CC3)c2c1,-1.34,
COC(=O)c1sc(-c2ccc(Cl)cc2)cc1NC(=O)/C=C/C(=O)O,6.29,
CCOC(=O)c1cc(C(=O)Nc2sc3c(c2C#N)CCCC3)nn1C,3.84,
Cc1cc(NC(=O)c2cccc(S(=O)(=O)N3CCOCC3)c2)c2ccccc2n1,1.33,
Cc1noc(C)c1COc1ccccc1C(=O)N(C)Cc1ccc(C(C)(C)C)cc1,-3.32,
Cc1ccc(OC(F)F)c(NC(=O)Nc2cccc(C(F)(F)F)c2)c1,-4.88,

SMILES,"activity change, negative = inhibition [%]",Potency
Cc1nc2ncnn2c(N2CCCC(C(=O)Nc3ccccc3Br)C2)c1C (configuration not stated),5.02,
Cn1c2c(c(=O)n(C)c1=O)C(C(F)(F)F)(C(F)(F)F)N=C(c1ccc(Cl)cc1)N2,0.519,
CCOC(=O)c1c(-c2ccccc2)csc1NC(=O)CSc1nnnn1C,-6.89,
CCCOc1ccc(CSc2nc3ccccc3[nH]2)cc1,2.29,
Cc1cc(NC(=O)CC(C)C)c(=O)n(Cc2cccc(F)c2)c1,4.18,
O=C(Nc1ccc(Br)cc1)c1cccc(S(=O)(=O)Nc2cnc3ccccc3c2)c1,-3.55,
O=C(CN1C(=O)c2ccccc2S1(=O)=O)NCCSCc1cccc(Cl)c1,-1.03,
C=CCN1C(=O)C(Cc2ccc(OC)cc2)S/C1=N/N=C/c1ccco1 (configuration not stated),2.46,
COc1ccc(C(=O)c2ccccc2)c2c(O)ccc(C(=O)c3ccccc3)c12,-1.57,
CCN(CC)S(=O)(=O)c1cccc(C(=O)/C=C2/N(C)c3ccccc3C2(C)C)c1,-8.84,
CCOc1ccc(-c2csc(/C(C#N)=C\c3ccc(O)c([N+](=O)[O-])c3)n2)cc1,-9.37,
COc1cccc(-c2nc(CS(=O)(=O)CC(=O)NC3CCCCCC3)c(C)o2)c1,-0.472,
COc1ccccc1CNc1ncnc2sccc12,1.11,
COc1ccc(-c2csc3ncnc(N4CCN(S(=O)(=O)c5cccs5)CC4)c23)cc1,0.325,
CN(C)S(=O)(=O)c1ccc(N2CCN(S(=O)(=O)c3ccc(F)cc3)CC2)c(Cl)c1,1.41,
CN(C)c1ccc(/C=C/c2cc[n+](C)cc2)cc1,-7.72,
COc1ccc(-c2c(C(F)(F)F)[nH]n3c(=O)cc(-c4ccccc4)nc23)cc1,-6.45,
Cc1ccc(OCc2cc(C(=O)NC3CCCCC3)no2)cn1,-0.0859,
CCCC(=O)Nc1cccn(Cc2ccccc2Br)c1=O,-0.796,
O=C(Nc1nc(-c2ccc(S(=O)(=O)N3CCCCCC3)cc2)cs1)c1ccccc1,-3.18,
CC1CC(C)CN(C(=O)c2ccc3c(=O)n(Cc4ccc5c(c4)OCO5)c(=S)[nH]c3c2)C1 (configuration not stated),-0.844,
Cc1ccc(C(=O)COC(=O)CCN2C(=O)C3C4CCC(C4)C3C2=O)cc1[N+](=O)[O-] (configuration not stated),0.395,
COc1ccc(Cn2nnnc2C(C(C)C)N2CCN(c3ccccc3OC)CC2)cc1 (configuration not stated),-3.62,
O=C(O)c1cccc(NC2=C(Cl)C(=O)c3ccccc3C2=O)c1,-14.8,
CCCC(=O)OCCNc1cc(Sc2nc3ccccc3[nH]2)c2nonc2c1[N+](=O)[O-],-7.55,
Cc1c(Nc2cc(Cl)c3nonc3c2[N+](=O)[O-])c(=O)n(-c2ccccc2)n1C,-9.16,

SMILES,"activity change, negative = inhibition [%]",Potency
Cc1nn(CCCC(=O)Nc2cc(Oc3ccccc3)cc([N+](=O)[O-])c2)c(C)c1[N+](=O)[O-],-1.09,
Cc1sc2nc(-c3ccccn3)[nH]c(=O)c2c1-c1ccccc1,-1.49,
Cc1sc(N/N=C/c2cccnc2)nc1-c1ccccc1,-1.97,
COc1ccc(-c2sc3ccc(N4CCOCC4)cc3c2C#CCO)cc1,-3.71,
COc1cccc(C(=O)Nc2ccc(NC(=O)C3CCCCC3)nc2)c1,-5.39,
COc1ccc(/C=C2/SC(=S)NC2=O)cc1OCc1ccccc1,-11.5,
O=C(c1cc(COc2cccc3cnccc23)on1)N1CCCC(CCCO)C1 (configuration not stated),-1.72,
Cc1ccc(NC(=O)COc2cccc3c2OC(C)(C)C3)c(O)c1,-0.793,
CCc1noc(C)c1C(=O)Oc1ccc(N(C)S(=O)(=O)c2ccc(C)cc2)cc1,0.572,
Cc1ccccc1-c1cc(C(=O)Nc2sc(C(=O)OC(C)C)c(C)c2C#N)c2ccccc2n1,-8.24,
COc1ccc(S(=O)(=O)N2CCN(c3cccc(C)c3C)CC2)cc1,-1.34,
CC(NC(=O)c1ccc([N+](=O)[O-])o1)C1CC2CCC1C2 (configuration not stated),2.74,
O=C(COc1ccc(Cl)cc1Cl)Nc1ccc(C(=O)Nc2ccccc2C(=O)O)cc1,-4.74,
Cc1cccc(N(C(=O)c2nsc(Cl)c2Cl)C(C(=O)NC2CCCC2)c2ccc(O)cc2)c1C (configuration not stated),-4.34,
Cc1ccc(C)c(C(=O)OCC(=O)Nc2cccc(S(=O)(=O)N3CCCCC3)c2)c1,-4.33,
CC1CCC(C(C)C)C(OC(=O)Cn2c(-c3ccccc3)[n+](C)c3ccccc32)C1 (configuration not stated),2.05,
Cc1cc2cc(CCNC(=O)c3ccc(S(=O)(=O)N4CCCC4)cc3)c(=O)[nH]c2cc1C,-7.69,
CC[n+]1ccc(/C=C/c2ccc(N(C)C)cc2)c2ccccc21,,26.9 µM (active)
Cc1occc1-c1nnc(SCC(=O)Nc2nc(C(C)(C)C)cs2)o1,0.133,
COC(=O)c1ccc(COc2cc(O)c3c(c2)OC(C)(C)CC3=O)cc1,-0.0715,
CCCOc1ccc(-c2cc(C(=O)NCC3CCCO3)c3ccccc3n2)cc1 (configuration not stated),4.51,
C=CCC1(CC=C)CCCN1C(=O)c1cc(COc2ccc(C)nc2)on1,0.634,
COc1ccc(C(=O)N2CCN(c3ccc([N+](=O)[O-])c(NCCc4ccc(OC)c(OC)c4)c3)CC2)cc1,-1.33,
N#Cc1ccc(CN2CCN(C(=O)c3ccc(S(=O)(=O)N4CCCCCC4)cc3)CC2)cc1,-5.72,
Cc1ccc(S(=O)(=O)/N=C2/NC(=O)/C(=C\c3cc(Br)cc(Br)c3O)S2)cc1,3.98,
COc1ccc(NS(=O)(=O)c2ccc(N/N=C(\C)c3ccncc3)c([N+](=O)[O-])c2)cc1,-6.85,

SMILES,"activity change, negative = inhibition [%]",Potency
O=[N+]([O-])c1ccc(S(=O)(=O)c2ccccc2)nc1,-8.08,
COc1ccc(CCNc2ncnc3sc(C)cc23)cc1OC,-0.71,
COc1ccccc1NS(=O)(=O)c1cc(NC(=O)c2ccc3c(c2)OCCO3)ccc1C,-1.4,
Cc1cc2c(NCc3ccccc3)ncnc2s1,-0.667,
COc1ccc(-c2csc(/C(C#N)=C\c3ccc(O)c([N+](=O)[O-])c3)n2)cc1OC,-6.65,
CSc1cnn(Cc2ccccc2)c(=O)c1SCc1ccccc1,-0.181,
O=c1cc(C(F)(F)F)[nH]c2ccc(OC(F)(F)F)cc12,4.01,
COc1ccc(-c2nc(NC(=O)c3cc(C(C)(C)C)nn3C)sc2C)cc1,-7.16,
Cc1cc(Br)ccc1OCC(=O)NC1CCCC1,3.22,
Cc1cc(NC(=O)c2cc(-c3ccco3)on2)nn1Cc1ccc(Cl)cc1,-4.6,
O=C(NCCc1ccccc1)C(=O)NCC1OCCCN1S(=O)(=O)c1cc(F)ccc1F (configuration not stated),2.75,
O=S(=O)(NCc1csc(-c2ccccc2)n1)c1ccc(Cl)s1,3.27,
COCCn1nnnc1C(c1cccs1)N1CCN(c2cc(C)ccc2C)CC1 (configuration not stated),-0.758,
O=C(Cn1cnc2ccccc21)Nc1ccc2c(c1)OCCCO2,1.89,
O=C1c2ccccc2C(=O)N1CCCCSc1nnnn1-c1ccccc1,2.18,
CCOc1ccc(NS(=O)(=O)c2cc(NC(=O)c3cccc(C)c3)ccc2Cl)cc1,3.25,
COc1ccc(OC)c2c1C(=O)C(Cl)=C(Cl)C2=O,-19.3,
N#C/C(=N\Nc1ccc(S(=O)(=O)N2CCCCCC2)cc1)C(N)=S,-4.32,
N#CC(C#N)=NNc1ccc(S(=O)(=O)N2CCCCC2)cc1,-1.81,
Cc1cccc(OCCCCc2c(C)n[nH]c2C)c1C,-0.678,
Cc1[nH]c2ccccc2c1/C=C/c1cc[n+](C)cc1,-22.4,
N#C/C(=N/Nc1ccc(OC(F)(F)F)cc1)C(N)=S,-5.72,
Cc1ccc(NC(=O)c2ccccc2NS(=O)(=O)c2ccc(F)cc2)cc1S(=O)(=O)N1CCCCC1,-5.23,
O=C(NCC1CCCN(C(=O)c2cccc(C(F)(F)F)c2)C1)c1ccc(F)cc1 (configuration not stated),5.15,

# Source: PubChem BioAssay AID602441 (National Center for Advancing Translational Sciences (NCATS), 2012)
